# Sampled rows, rich in hits. Any-hit rate of the full collection: about 3%.
# Tau FP inhib: inhibitors of human tau fibril formation; P10636; K18 P301L tau heparin fibrillization, Alexa594 FP, 6 h; Potency, µM (titrated, usually from 57.7 µM), for the others: at the highest dose activity, negative = inhibition, most hits filed as inhibitors; 280,000 compounds, 0.39% hits; further: nearly all actives have a fitted effect of over 55% in size
# Target sequence (P10636 561-689 P618L limits assumed): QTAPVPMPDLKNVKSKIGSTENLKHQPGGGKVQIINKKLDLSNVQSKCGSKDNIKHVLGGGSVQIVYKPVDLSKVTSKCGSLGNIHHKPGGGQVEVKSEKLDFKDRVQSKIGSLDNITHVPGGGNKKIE
#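 Heparin (20 uM) drove fibril formation of recombinant tau K18 P301L, 15 uM unlabeled with 0.24 uM Alexa 594 label, for 6 hr at 37 C in 100 mM sodium acetate pH 7. Fluorescence polarization (555/632 nm) read 1 hr after 30 uM ThT.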
# TRb SRC2 PPI: TRbeta-SRC2 interaction inhibition; 280,000 compounds, 0.065% hits; TRbeta-SRC2 peptide binding, fluorescence polarization; receptor liganded with 1 µM T3; AID 1469; Potency, µM (highest dose often 106 µM), for the others: top-dose activity change, negative = inhibition, most hits filed as inhibitors;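 further: plate controls were bound peptide for no effect and peptide without receptor for full effect; nearly all actives have a fitted effect of over 50% in size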
# Target sequence (P10828 whole entry, looked up): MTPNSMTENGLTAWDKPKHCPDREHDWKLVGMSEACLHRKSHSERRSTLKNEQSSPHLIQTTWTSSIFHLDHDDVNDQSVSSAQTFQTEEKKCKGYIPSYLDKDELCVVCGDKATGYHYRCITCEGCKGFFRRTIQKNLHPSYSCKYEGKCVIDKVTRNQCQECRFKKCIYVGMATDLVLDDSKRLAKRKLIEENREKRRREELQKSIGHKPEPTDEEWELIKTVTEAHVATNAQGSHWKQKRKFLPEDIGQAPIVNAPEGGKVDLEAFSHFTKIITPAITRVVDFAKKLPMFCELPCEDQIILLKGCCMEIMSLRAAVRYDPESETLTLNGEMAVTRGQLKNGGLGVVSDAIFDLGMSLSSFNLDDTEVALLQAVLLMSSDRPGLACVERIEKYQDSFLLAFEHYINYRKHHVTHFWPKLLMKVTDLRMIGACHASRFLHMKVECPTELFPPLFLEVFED
#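 Assay buffer: 20 mM Tris-HCl, 100 mM NaCl, 10% glycerol, 1 mM EDTA, 0.01% NP-40, 1 mM DTT, 1 uM T3, 5% DMSO; TRb LBD 0.6 uM, Texas Red SRC2 20 nM; FP after 5 hr.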
# TR SRC2 fluor cs: Texas Red fluorescence interference in TRb-SRC2 counter-screen. TRb/SRC2 Texas Red total fluorescence interference. Potency, µM (doses to about 106 µM), for inactives: at the highest dose fluorescence change, negative = quenching. 280,000 compounds, 0.29% hits. AID 1479; active means well fitted curve in either direction with a large enough effect; inconclusive means small, poorly fitted or top-dose-only effect
#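 Human TRb ligand-binding domain at 0.6 uM with 20 nM Texas Red SRC2 peptide in Tris buffer containing 1 uM T3 and 5% DMSO, incubated with compound 5 h at ambient temperature. Total fluorescence (555/632 nm) calculated as parallel + 2 × perpendicular.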
# Tau fibril ThT: blocks human tau fibril formation measured by thioflavin T. Potency, µM (top dose mostly 57.4 µM), for inactives: top-dose activity, negative = inhibition, most hits filed as inhibitors. recombinant tau K18 P301L, heparin-induced fibrillization, ThT fluorescence. P10636. 270,000 compounds, 2.1% hits; further: nearly all actives have a fitted effect of over 55% in size
#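 Tau K18 P301L fragment (15 uM unlabeled plus 0.24 uM Alexa 594-labeled) in 100 mM sodium acetate pH 7 with compound, fibrillization induced by 20 uM heparin for 6 hr at 37 C. Thioflavin T (30 uM) added, fluorescence read after 1 hr (ex 450, em 510 nm).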
# Tau fluor cs: counter-screen for tau fibril formation inhibitors | tau K18 P301L Alexa594 fluorescence, heparin fibrillization | 280,000 compounds, 0.93% hits | AID 1463 | Potency, µM (titrated, usually from 57.7 µM), without a hit: at the top dose activity change, negative = decrease; further: nearly all actives have a fitted effect of over 55% in size
#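 Human tau K18 P301L (15 uM unlabeled, 0.24 uM Alexa 594-labeled) in 100 mM sodium acetate pH 7 with 20 uM heparin, 6 hr at 37 C. ThT 30 uM added, 1 hr ambient; Alexa 594 FP and total fluorescence read at 555/632 nm.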
# * marks the source's active call; other numbers are inactive results; u = inconclusive; x = no result shown; [ ] = dose if it differs, or a comment. Unless noted, the call rests on the fitted dose curve; in most records, active means well fitted curve in the direction sought with a large enough effect; inconclusive means small, poorly fitted or top-dose-only effect, or another doubt; inactive means no such curve, though single readings can be large; an effect the other way counts as inactive or inconclusive. Unless noted, on the % scale 0 is the no-effect control and ±100 the full control effect; potency means the concentration at half of the fitted maximal effect.
SMILES,Tau FP inhib,TRb SRC2 PPI,TR SRC2 fluor cs,Tau fibril ThT,Tau fluor cs
O=C(O)c1ccc(-c2ccc(/C=C3\NC(=O)N(Cc4ccc(Cl)cc4)C3=O)o2)cc1Cl,u,11%,-29%,28µM*,-26%
Cn1c(=O)n(C)c2cc(S(=O)(=O)N3CCOCC3)ccc21,-3%,-15%,-2%,-5%,3%
O=c1oc2cc(O)ccc2cc1-c1nc2c(s1)CCc1ccccc1-2,-19%,12%,0%,-9%,11µM*[quencher]
Cc1cccc(N/N=C/c2ccc(O)c(O)c2O)c1,16µM*,3%,0%,10µM*,u
Cc1ccc(-c2cc(N)n(-c3ccccc3)n2)cc1,9%,-32%,-1%,u,-25%
COc1ccccc1CNS(=O)(=O)c1ccc2c(c1)CC(C)N2C(=O)C1CCC1 (configuration not stated),10%,-10%,22µM*[quencher],-5%,0%
Nc1ncnc2n[nH]c(Nc3ccc(F)cc3)c12,x,4%,-2%,x,x
O=C(CN1CCN(c2ccccc2)CC1)Nc1ccc2c(c1)CCC2,3%,7%,1%,-12%,-18%
O=C(N/N=C/c1cn(-c2ccccc2)nc1-c1cc2ccccc2o1)c1ccccc1Br,7%,11%,14%,6%,4%
CCOC(=O)N1CCN(c2cc(C)c(C(C)=O)cc2F)CC1,2%,-18%,-1%,u,3%
Brc1ccc2nc(SCCOc3ccccc3)[nH]c2c1,28µM*,7%,-1%,u,14µM*[quencher]
CCN1C(=O)/C(=c2\sc3nc(=O)c(Cc4ccccc4)nn3c2=O)c2ccccc21,-17%,2%,1%,20µM*,-14%
CCCCCOc1ccc(CSCCNC(=S)Nc2ccccc2)cc1,13µM*,0%,1%,-13%,u
Cc1ccc(NC(=S)NCc2ccccc2)cc1S(=O)(=O)N1CCCCC1,20µM*,-1%,0%,5%,13µM*[quencher]
CCc1cccc(NC(=O)CN2c3ccccc3S(=O)(=O)c3ccccc32)c1,-6%,3%,-6%,-1%,u
COc1ccc(-c2nc(SCC(=O)Nc3ccc4c(c3)OCCO4)c(-c3ccc(F)cc3)[nH]2)cc1,u,0%,-9%,-1%,8.9µM*[quencher]
Cc1ccc(NC(=O)c2c(NC(=O)C(F)(F)F)sc3c2CCCCC3)cc1,10%,0%,-10%,14µM*,u
O=C(/C=C/c1ccccc1)n1cnnc1SC/C=C/c1ccccc1,u,3%,-11%,28µM*,-13%
O=C1OCCN1/N=C\c1ccc([N+](=O)[O-])o1,x,-3%[53 µM],-8%[53 µM],x,x
O=C(Nc1cc(Sc2ccccn2)cc([N+](=O)[O-])c1)c1cccc(F)c1,4%,1%,-2%,4%,7%
OCCN1CCN(C(c2cccs2)c2ccc3cccnc3c2O)CC1 (configuration not stated),u,-2%,0%,u,-16%
Cc1ccc(NC(=O)C2CCCN2S(=O)(=O)c2ccc3nc(-c4ccccc4)[nH]c3c2)cc1C (configuration not stated),u,0%,-1%,-15%,32µM*[quencher]
CCCCCSc1nc2sc3c(c2c(=O)n1-c1ccccc1)CCN(C(C)=O)C3,u,-28%[53 µM],0.018µM*[quencher],u,-10%
CCOC(=O)c1c(C)[nH]c(C)c1S(=O)(=O)N1CCC(C(=O)NCc2cccc(OC)c2)CC1,-7%,-7%,1%,-4%,-14%
CCOc1ccc(S(=O)(=O)NCCc2sc3nc(-c4ccc(F)cc4)nn3c2C)cc1,-3%,3%,-1%,-4%,-24%
SMILES,Tau FP inhib,TRb SRC2 PPI,TR SRC2 fluor cs,Tau fibril ThT,Tau fluor cs
O=C(/N=C1\NC(=O)C(F)(C(F)(F)F)S1)NC1CCCCC1 (configuration not stated),u,-21%,-2%,25µM*,-16%
COc1ccc(Nc2ccc3cc(S(=O)(=O)N4CCCC4)ccc3n2)cc1OC,11%,1%,-6%,u,11µM*[quencher]
COc1cc(/C=N\Nc2nc3ccccc3o2)cc(OC)c1OC,5%,0%,-7%,u,-26%
Brc1ccc2ncnc(Nc3ccc(N4CCOCC4)cc3)c2c1,10%,2%,-2%,8.9µM*,u
Oc1ccc(Cl)cc1C1=NNC(c2cccs2)C1 (configuration not stated),-13%,-3%,-4%,u,u
O=C(Nc1ccc(S(=O)(=O)N(Cc2ccccc2)c2ccccc2)cc1)c1ccc(F)cc1,10µM*,1%,-1%,8%,u
COc1ccc(C2CC(c3ccccc3)Oc3c(C)ccc(C)c32)cc1 (configuration not stated),x,-6%,-3%,x,x
Cc1ccc2scc(N3CCN(c4ccccc4)CC3)c(=O)c2c1,-5%,7%,2%,4µM*,-30%
Nc1cccc(Nc2ccccc2)c1,6%,5%,6%,u,u
O=c1cc(-c2ccccc2Cl)oc2ccc([N+](=O)[O-])c(O)c12,-3%[81.3 µM],12%,-2%,11µM*,-18%[81.3 µM]
Cc1[nH]n(-c2ccccc2)c(=O)c1/C=N/n1c(C)nc2ccccc2c1=O,-5%,0%,-4%,-8%,-7%
CC(C)CCCCCCc1ccc(OCCOCCO)cc1,x,6%[201 µM],2%[201 µM],x,x
CC1=C(C#N)C(=O)OC(C)(C)C1,7%,u,45µM*[fluorescent],2%,10%
CCOc1c(OC(C)=O)ccc(/C=C/c2ccc3cccc(OC)c3n2)c1[N+](=O)[O-],u,-5%,-13%,5.6µM*,u
CC(C)c1cc[n+](-c2nc([O-])sc2C=O)cc1,-25%,-2%,-1%,35µM*,-25%
CCc1cc([N+](=O)[O-])cc(CC)c1N,-3%,2%,-8%,-15%,-11%
COC(=O)c1ccccc1NC(=O)c1cnc(Nc2ccc(OC)cc2)c2ccccc12,0%,6%,-2%,u,4.5µM*[quencher]
CC[C@H](C)[C@H]1O[C@]2(CC[C@@H]1C)C[C@@H]1C[C@@H](C/C=C(\C)[C@H](O[C@@H]3C[C@H](OC)[C@H](O[C@@H]4C[C@H](OC)[C@@H](O)[C@H](C)O4)[C@H](C)O3)[C@@H](C)/C=C/C=C3\CO[C@@H]4[C@H](O)C(C)=C[C@@H](C(=O)O1)[C@]34O)O2,6%,7%,-2%,u,-11%
